Experimental findings from PubChem BioAssay (NCI) are described below.

About 83,000 compounds went through this panel and 20% of them were active in at least one assay; those are over-represented in the sample as a whole.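 In brief: 96-well plates, 48 h treatment, single concentration, percent growth endpoint.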 A number with no mark means an inactive call. Active and inactive are the calls of the source. How the source made its calls: active means growth percent below 10; inactive means the rest.

Test systems include HCT-15 colon; HT29 colon; SNB-75 CNS; SNB-19 CNS; U251 CNS; PC-3 prostate; SK-MEL-5 melanoma; UACC-62 melanoma; LOX IMVI melanoma; SK-MEL-28 melanoma; SK-MEL-2 melanoma; EKVX NSCLC; SN12C renal; UO-31 renal; TK-10 renal; ACHN renal; CAKI-1 renal; A498 renal; CCRF-CEM leukemia; MOLT-4 leukemia.
Common to all, as to assay: NCI-60 one-dose screen, 48 h (100 = growth as untreated, 0 = no growth, -100 = all killed)
What all share (settings): 10 µM

For the compound `Cc1ccc([N+](=O)[O-])c(C(=O)Nc2ccc(-c3ccc4c(c3)NC(=O)/C4=C\c3ccc[nH]3)cc2)c1`, the growth with HCT-15 colon was -17.3% (active); in the test with HT29 colon, 46.5%; in the test on SNB-75 CNS, 42.7%; with SNB-19 CNS, 30.6%; with U251 CNS, 6.92% (active); with PC-3 prostate, 21.3%. Moreover, the growth in the test with SK-MEL-5 melanoma was 101%; in the test on UACC-62 melanoma it was 39.5%; in the test with LOX IMVI melanoma, 21.9%; in the test on SK-MEL-28 melanoma it was 94.8%; with SK-MEL-2 melanoma, 75.5%; in the test on EKVX NSCLC it was 25.7%. In addition, the growth was 60.1% in the test on SN12C renal; 76.6% in the test with UO-31 renal; 105% with TK-10 renal; 66.4% in the test on ACHN renal; 69.4% with CAKI-1 renal; 134% with A498 renal. For the same compound, the results for the growth with CCRF-CEM leukemia and in the test with MOLT-4 leukemia were 22.1% and 14.1%, respectively.

For the compound `COc1ccc(/C(C)=N/N=C2C(=O)N(C)c3ccc(Br)cc32)cc1S(N)(=O)=O`, the growth in the test on HCT-15 colon is 75.1%; with HT29 colon, 101%; in the test with SNB-75 CNS, 6.59% (active); in the test on SNB-19 CNS, 34.7%; with U251 CNS it was 51.7%; with PC-3 prostate it was 73.7%. In addition, the growth in the test with SK-MEL-5 melanoma is 88.2%; in the test with UACC-62 melanoma, 73.8%; in the test on LOX IMVI melanoma, 74.6%; in the test on SK-MEL-28 melanoma, 90.3%; with SK-MEL-2 melanoma, 81.7%; in the test with EKVX NSCLC it was 56.7%. Also, the growth was 68.7% with SN12C renal; 65.1% in the test with UO-31 renal; 105% with TK-10 renal; 69.3% with ACHN renal; 41% in the test with CAKI-1 renal; 99.6% with A498 renal. For the same compound, the growth with CCRF-CEM leukemia was 89.1%; with MOLT-4 leukemia, 84.6%.

With `CN1C(=O)N(C)C2SC(N/N=C/c3ccccc3)=NC21` (stereo not given), the growth was 30.1% with HCT-15 colon; 38.5% in the test on HT29 colon; 60.7% with SNB-75 CNS; 74.6% in the test with SNB-19 CNS; 60.4% in the test with U251 CNS; 84.7% in the test on PC-3 prostate. Besides, the growth was 68.4% in the test on SK-MEL-5 melanoma; 42.5% in the test with UACC-62 melanoma; 63.4% in the test on LOX IMVI melanoma; 75.5% in the test with SK-MEL-28 melanoma; 73.3% in the test with SK-MEL-2 melanoma; 90.7% in the test with EKVX NSCLC. In addition, the growth is 81.5% with SN12C renal; 65.4% in the test with UO-31 renal; 87.4% in the test on TK-10 renal; 96.3% with ACHN renal; 72.5% with CAKI-1 renal; 81.7% in the test on A498 renal. The growth is 78.4% in the test on CCRF-CEM leukemia and 54.9% with MOLT-4 leukemia.

For the compound `Cn1cc(/C=N/Nc2cccc(Cl)n2)c2ccccc21`, the growth with HCT-15 colon is 28.2%; in the test on HT29 colon, 44.1%; in the test with SNB-75 CNS, 70.7%; in the test on SNB-19 CNS it was 76.9%; with U251 CNS, 56.2%; in the test on PC-3 prostate it was 58.4%. In addition, the growth in the test on SK-MEL-5 melanoma is 71.7%; with UACC-62 melanoma, 67.7%; with LOX IMVI melanoma, 50.1%; with SK-MEL-28 melanoma, 104%; with SK-MEL-2 melanoma it was 87.5%; in the test on EKVX NSCLC it was 57.9%. For the same compound, the growth with SN12C renal was 69.6%; in the test with UO-31 renal, 40.7%; in the test on TK-10 renal, 113%; in the test on ACHN renal, 71.4%; in the test with CAKI-1 renal, 66.9%; with A498 renal it was 101%. Further, the growth was 48.2% in the test on CCRF-CEM leukemia and 32.9% with MOLT-4 leukemia.

Take `O=c1[nH]c2ccccc2cc1CSc1ccc(Nc2nccc(-c3ccc4ccccc4c3)n2)cc1`: the growth was 30.6% in the test on HCT-15 colon; 49.9% in the test on HT29 colon; 111% with SNB-75 CNS; 71.2% in the test with SNB-19 CNS; 20% in the test with U251 CNS; 1.09% (active) in the test with PC-3 prostate. In addition, the growth is 77% in the test with SK-MEL-5 melanoma; 95.7% with UACC-62 melanoma; 3.77% (active) in the test on LOX IMVI melanoma; 65.7% with SK-MEL-28 melanoma; 96.5% with SK-MEL-2 melanoma; 68.1% with EKVX NSCLC. Besides, the growth in the test with SN12C renal is 54.1%; in the test on UO-31 renal it was 93.7%; in the test with TK-10 renal, 78.8%; in the test with ACHN renal, 79.5%; in the test on CAKI-1 renal, 72.6%; in the test on A498 renal, 82%. Further, the growth in the test on CCRF-CEM leukemia was 79.9%; in the test with MOLT-4 leukemia it was 75.1%.

Turning to `O=c1c2ccccc2nc(COc2ccccc2)n1/N=C/c1ccc(N2CCOCC2)cc1`, the growth is 80.8% in the test with HCT-15 colon; 93.8% in the test with HT29 colon; 43.9% with SNB-75 CNS; 3.55% (active) in the test on SNB-19 CNS; 51.5% in the test with U251 CNS; 75.6% in the test on PC-3 prostate. For the same compound, the growth in the test with SK-MEL-5 melanoma is 82%; in the test on UACC-62 melanoma, 69.4%; with LOX IMVI melanoma it was 69.6%; in the test with SK-MEL-28 melanoma, 83.3%; with SK-MEL-2 melanoma it was 70.4%; in the test on EKVX NSCLC, 69.7%. The growth with SN12C renal is 68%; with UO-31 renal it was 69.3%; with TK-10 renal it was 81.6%; in the test on ACHN renal it was 60.6%; with CAKI-1 renal it was 51.9%; in the test with A498 renal, 78.2%. Also, the growth is 97.7% with CCRF-CEM leukemia and 117% in the test with MOLT-4 leukemia.

For `CC[C@]12C=CCN3CC[C@@]4(c5cc(C#CCNc6ccc(C)c(Nc7nccc(-c8cccnc8)n7)c6)c(OC)cc5N(C)[C@H]4[C@@](O)(C(=O)OC)[C@@H]1OC(C)=O)C32` (stereo not given in full), the growth is 25.9% with HCT-15 colon; 25.8% in the test on HT29 colon; 77.7% in the test on SNB-75 CNS; 48.1% with SNB-19 CNS; 40.8% in the test on U251 CNS; 37.5% in the test with PC-3 prostate. Also, the growth in the test on SK-MEL-5 melanoma was 32.1%; in the test with UACC-62 melanoma, 69.4%; in the test with LOX IMVI melanoma, 38.6%; in the test with SK-MEL-28 melanoma, 37.5%; in the test on SK-MEL-2 melanoma, 61.7%; with EKVX NSCLC, 55.9%. The growth with SN12C renal is 45.3%; in the test with UO-31 renal, 46.9%; in the test on TK-10 renal, 88%; with ACHN renal it was 51.4%; with CAKI-1 renal it was 40.4%; with A498 renal, 68.1%. Further, the growth is 18.8% with CCRF-CEM leukemia and 37.9% with MOLT-4 leukemia.

As to `O=C(CSc1nnc(-c2c[nH]c3ccccc23)n1-c1ccccc1)c1ccc(Br)cc1`, the growth is 44% in the test on HCT-15 colon; 57.4% in the test on HT29 colon; 38.8% in the test on SNB-75 CNS; 70.2% with SNB-19 CNS; 61.6% in the test on U251 CNS; 46.2% with PC-3 prostate. Moreover, the growth in the test on SK-MEL-5 melanoma was 17.2%; in the test with UACC-62 melanoma, 35.2%; in the test with LOX IMVI melanoma, 41.8%; in the test on SK-MEL-28 melanoma, 34.9%; with SK-MEL-2 melanoma, -19.5% (active); with EKVX NSCLC it was 10.8%. Besides, the growth in the test with SN12C renal is 72.9%; in the test on UO-31 renal, 26%; in the test with TK-10 renal, 64.9%; in the test with ACHN renal, 37.4%; with CAKI-1 renal, 44.3%; in the test with A498 renal it was 36%. The growth with CCRF-CEM leukemia was 86.4%; in the test on MOLT-4 leukemia, 92.2%.
